From PubChem BioAssay (NCI) come the findings set out here.

The panel holds about 83,000 compounds, 20% with a hit somewhere; the sample as a whole holds those more often.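 How to read the values: 0–100, growth inhibition (40 = 60% inhibited); 0, no net growth; -100 to 0, cell death (-40 = 40% of starting cells died; -100 = all dead).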 Unmarked numbers belong to inactive results. The source made the active and inactive calls. The calls were made as follows: active = growth percent below 10; inactive = the rest.

Some test systems named below: SR leukemia; RPMI-8226 leukemia; OVCAR-8 ovarian; OVCAR-5 ovarian; OVCAR-4 ovarian; SK-OV-3 ovarian; IGROV1 ovarian; OVCAR-3 ovarian; NCI/ADR-RES ovarian; HS 578T breast.
Holding throughout (assay): NCI-60 one-dose screen, 48 h (100 = growth as untreated, 0 = no growth, -100 = all killed)
Holding throughout (conditions): 10 µM

For the molecule `CN1CCc2c(sc3ncnc(N/N=C/c4cn(-c5ccccc5)nc4-c4ccc(Cl)cc4)c23)C1`, the growth in the test with SR leukemia is 8.8% (active); in the test with RPMI-8226 leukemia, 23.7%; in the test on OVCAR-8 ovarian, -26.1% (active); in the test on OVCAR-5 ovarian, 27%; in the test on OVCAR-4 ovarian it was -9.33% (active); in the test with SK-OV-3 ovarian, 64%. Further, the growth is 1.89% (active) in the test with IGROV1 ovarian, -17.2% (active) in the test with OVCAR-3 ovarian and -35.3% (active) with NCI/ADR-RES ovarian.

Take `Cc1noc2c(Cc3ccccc3)nn(CC(=O)N/N=C/c3ccc(Cl)cc3)c(=O)c12`: the growth was 104% in the test on SR leukemia; 75.5% with RPMI-8226 leukemia; 8% (active) in the test with OVCAR-8 ovarian; 66% in the test on OVCAR-5 ovarian; -59.5% (active) in the test with OVCAR-4 ovarian; 33.9% in the test on SK-OV-3 ovarian. Further, the growth with IGROV1 ovarian is 41%; in the test with OVCAR-3 ovarian, -31.8% (active); in the test with HS 578T breast, 4.07% (active); with NCI/ADR-RES ovarian it was 53.2%.

With `COc1ccc(-c2cc(C(=O)N=Nc3c(O)[nH]c4ccc(F)cc34)c3ccccc3n2)cc1`, the growth in the test with SR leukemia was 22.5%; with RPMI-8226 leukemia, 72.2%; in the test on OVCAR-8 ovarian, 59.1%; in the test on OVCAR-5 ovarian, 88.5%; in the test on OVCAR-4 ovarian, 52%; in the test on SK-OV-3 ovarian, 101%. Also, the growth is 62.3% in the test on IGROV1 ovarian, 59.1% in the test on OVCAR-3 ovarian and 61.9% in the test with NCI/ADR-RES ovarian.

For `Nc1nc(Nc2ccccc2)nn1Cc1c(Cl)cccc1Cl`, the growth is 25% with SR leukemia; 27.1% with RPMI-8226 leukemia; 42.3% in the test with OVCAR-8 ovarian; 46.6% in the test on OVCAR-5 ovarian; 39.7% in the test on OVCAR-4 ovarian; 51.3% in the test with SK-OV-3 ovarian. Moreover, the growth is 11.2% in the test on IGROV1 ovarian, 54.6% in the test with OVCAR-3 ovarian, 29.3% with HS 578T breast and 10.6% with NCI/ADR-RES ovarian.

For the molecule `O=C(N/C(=C1/OCCN1Cc1ccccc1)[P+](c1ccccc1)(c1ccccc1)c1ccccc1)c1ccccc1`, the growth in the test with SR leukemia is 8.3% (active); with RPMI-8226 leukemia, 0.374% (active); in the test with OVCAR-8 ovarian, 16.5%; in the test with OVCAR-5 ovarian, 67.3%; in the test with OVCAR-4 ovarian, 21.2%; in the test with SK-OV-3 ovarian it was 23%. Moreover, the growth is 2.86% (active) in the test with IGROV1 ovarian, -7.02% (active) in the test with OVCAR-3 ovarian, -2.64% (active) with HS 578T breast and 97.8% with NCI/ADR-RES ovarian.

Consider `CCOC(=O)c1c(CSc2ccccc2)n(C)c2cc(CN(C)C)c(O)c(CN(C)C)c12`, for which the growth was 21.4% with SR leukemia; 28.5% in the test with RPMI-8226 leukemia; 30.4% in the test with OVCAR-8 ovarian; 63.4% in the test with OVCAR-5 ovarian; 36.5% in the test on OVCAR-4 ovarian; 87% with SK-OV-3 ovarian. In addition, the growth with IGROV1 ovarian was 25.4%; with OVCAR-3 ovarian, 13.8%; in the test on HS 578T breast it was 44.3%; in the test on NCI/ADR-RES ovarian it was 76.4%.

`O=C(Cn1nc(-c2ccccc2)ccc1=O)NN1C(=O)c2ccccc2C1=O`: the growth was 91.4% with SR leukemia; 95.7% in the test on RPMI-8226 leukemia; 81.9% in the test with OVCAR-8 ovarian; 120% in the test with OVCAR-5 ovarian; 94.7% in the test on OVCAR-4 ovarian; 117% in the test on SK-OV-3 ovarian. The growth in the test with IGROV1 ovarian was 124%; in the test on OVCAR-3 ovarian it was 125%; with HS 578T breast, 73.4%; in the test with NCI/ADR-RES ovarian, 91.2%.

Take `COc1ccc(CN2[C@H](C(=O)NCCCCCCC(=O)NO)Cc3c([nH]c4ccccc34)[C@H]2C2CC2)cc1`: the growth is 16% with SR leukemia; 15.7% in the test with RPMI-8226 leukemia; 2.69% (active) in the test on OVCAR-8 ovarian; -21.2% (active) with OVCAR-5 ovarian; 40.6% in the test with OVCAR-4 ovarian; -33.5% (active) in the test with SK-OV-3 ovarian. The growth in the test with IGROV1 ovarian is -42.4% (active); with OVCAR-3 ovarian, 3.23% (active); in the test on HS 578T breast it was -1.3% (active); with NCI/ADR-RES ovarian, 61.9%.

As for `COc1ccc(-c2cc(-c3cc(C(=O)c4ccccc4)n4ccc(C)cc34)nc(N)c2C#N)cc1`, the growth with SR leukemia was 86.7%; in the test with RPMI-8226 leukemia, 78.9%; in the test on OVCAR-8 ovarian it was 20.2%; in the test with OVCAR-5 ovarian, 90%; in the test on OVCAR-4 ovarian it was 24.2%; with SK-OV-3 ovarian it was 94.4%. Further, the growth with IGROV1 ovarian is 79.1%; in the test on OVCAR-3 ovarian, 60.5%; in the test with HS 578T breast, 8.95% (active); in the test on NCI/ADR-RES ovarian it was 43.6%.

As to `Cn1cc(-c2cc(N)n3nc(-c4c[nH]c5ccc(Br)cc45)cc3n2)c2cc(Br)cnc21`, the growth was -15.6% (active) in the test with SR leukemia; -6.39% (active) with RPMI-8226 leukemia; -41.6% (active) in the test on OVCAR-8 ovarian; -61.9% (active) in the test with OVCAR-5 ovarian; -41.1% (active) with OVCAR-4 ovarian; -55.9% (active) in the test on SK-OV-3 ovarian. In addition, the growth with IGROV1 ovarian is -21.6% (active); in the test on OVCAR-3 ovarian it was -90.4% (active); in the test with HS 578T breast it was -29% (active); with NCI/ADR-RES ovarian it was -60% (active).

`N#Cc1ccc(NC(=O)CSc2ccc(-c3ccc(Br)cc3)nn2)cc1`: the growth in the test on SR leukemia is 46.6%; in the test on RPMI-8226 leukemia, 57.6%; with OVCAR-8 ovarian it was 76.3%; in the test on OVCAR-5 ovarian, 88.2%; in the test with OVCAR-4 ovarian, 59%; in the test on SK-OV-3 ovarian, 86.1%. The growth is 74.6% with IGROV1 ovarian, 76.6% with OVCAR-3 ovarian and 35.7% in the test with NCI/ADR-RES ovarian.

Regarding `Cc1ccc(-c2ccc(SCC(=O)Nc3ccc(S(N)(=O)=O)cc3Br)nn2)cc1`, the growth is 75.3% in the test with SR leukemia; 67.8% in the test on RPMI-8226 leukemia; -29.8% (active) in the test on OVCAR-8 ovarian; 42% in the test on OVCAR-5 ovarian; 19.5% in the test with OVCAR-4 ovarian; 101% in the test on SK-OV-3 ovarian. Moreover, the growth is 45.1% in the test on IGROV1 ovarian, -63.8% (active) in the test on OVCAR-3 ovarian and 65% in the test with NCI/ADR-RES ovarian.

Regarding `O=C(NO)c1ccc(CNC(=O)[C@H]2Cc3c([nH]c4ccccc34)[C@H](c3ccc(Cl)cc3)N2)cc1`, the growth in the test on SR leukemia is 17.2%; with RPMI-8226 leukemia it was 16.9%; with OVCAR-8 ovarian, 16.1%; in the test on OVCAR-5 ovarian, -6.43% (active); in the test with OVCAR-4 ovarian, 39.7%; in the test with SK-OV-3 ovarian it was -12.7% (active). In addition, the growth is -24.6% (active) in the test on IGROV1 ovarian, 7.44% (active) in the test with OVCAR-3 ovarian, 6.12% (active) with HS 578T breast and 42% in the test with NCI/ADR-RES ovarian.

Regarding `O=c1oc2ccccc2cc1-c1csc(N=Nc2c(O)[nH]c3ccc(Br)cc23)n1`, the growth with SR leukemia was 97.1%; in the test on RPMI-8226 leukemia it was 99.7%; in the test on OVCAR-8 ovarian, 79.1%; in the test with OVCAR-5 ovarian, 98.9%; in the test on OVCAR-4 ovarian, 87.2%; in the test on SK-OV-3 ovarian, 91.9%. Also, the results for the growth in the test on IGROV1 ovarian, in the test on OVCAR-3 ovarian and with NCI/ADR-RES ovarian were 79.5%, 89.7% and 76.2%, respectively.
